Drawing on PubChem BioAssay AID894 (National Center for Advancing Translational Sciences (NCATS), 2007), this text covers activity change, negative = inhibition and Potency for 48 molecules.

The whole screen tested about 150,000 compounds, of which about 6,500 (4.3%) were called active. Inconclusive results (about 12%) are left out. Many of the other results were omitted from the sample, so actives are more common in it than they were. Unmarked numbers belong to inactive results. Calls come from the whole dose curve; as a rule, active = well fitted inhibition curve with a large enough effect (not every such curve was filed as active); inconclusive = small, poorly fitted or top-dose-only effect, or another doubt; inactive = no such curve, though single readings can be large or run the other way.
% is set by controls: 0 for no effect and ±100 for the full control effect; potency is the fitted concentration of half-maximal effect.

The test deals with 15-hydroxyprostaglandin dehydrogenase [NAD(+)] (Homo sapiens) (UniProt P15428). Put plainly: qHTS Assay for Inhibitors of HPGD (15-Hydroxyprostaglandin Dehydrogenase). The following applies: purified HPGD, NADH fluorescence kinetic, PGE2 substrate; activity change, negative = inhibition: hits give low values. Put shortly: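 20 nM HPGD preincubated 15 min at room temperature with compound in 50 mM Tris-HCl pH 8, 0.01% Tween 20. Started with 1 mM NAD+ and 30 uM prostaglandin E2; NADH fluorescence (360/450 nm) read 5 times over 30-s intervals, last minus first.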
Sequence of 15-hydroxyprostaglandin dehydrogenase [NAD(+)] (Homo sapiens) (P15428 whole entry, looked up): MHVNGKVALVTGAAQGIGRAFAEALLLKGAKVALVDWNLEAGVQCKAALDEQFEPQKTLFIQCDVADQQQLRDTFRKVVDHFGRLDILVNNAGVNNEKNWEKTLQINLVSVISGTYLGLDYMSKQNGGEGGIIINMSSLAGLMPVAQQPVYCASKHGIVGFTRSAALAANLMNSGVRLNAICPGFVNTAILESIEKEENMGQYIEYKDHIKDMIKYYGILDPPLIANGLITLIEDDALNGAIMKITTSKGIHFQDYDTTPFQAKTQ
(qHTS replaces the single test concentration by a dilution series.)
For the molecule `O=c1c2c(ncn1Cc1ccccc1)nc1n2CCC1`, the activity change, negative = inhibition was -17.9%. Take `O=C1CCC[C@@H]2CC(N3CCCCC3)C[C@@H]3CCN1[C@H]23` (stereo partly drawn): the activity change, negative = inhibition was -1.93%.

On to `CCCc1cc(=O)[nH]c(SCC(=O)N2CCN(S(=O)(=O)c3ccc(C)cc3C)CC2)n1`, for which the activity change, negative = inhibition is -0.796%.

As to `Cc1nnc(SCc2cc(=O)[nH]c(N3CCN(Cc4ccccc4)CC3)n2)s1`, the Potency was 10 µM (active).

As to `Nc1nc(SCc2ccccc2Cl)n[nH]1`, the activity change, negative = inhibition is -3%.

For `O=C(NCc1ccc2c(c1)OCO2)C12CC3CC(CC(C3)C1)C2`, the Potency is 31.6 µM (active).

For the molecule `CCCOc1ccc(NC(=O)CC2C(=O)N(C)C(=S)N2Cc2ccc3c(c2)OCO3)cc1` (stereo not drawn), the activity change, negative = inhibition is -0.216%. In the case of `O=C(CN1CCN(S(=O)(=O)c2ccc(Br)cc2)CC1)Nc1ccccc1C(=O)c1ccccc1`, the activity change, negative = inhibition was -12.5%. Same read-out and setting: under `COc1ccc(/C=C/C(=O)NC(=S)NN2CCCCC2c2cccnc2)cc1` (stereo not drawn) stands -29.9%; under `CC(C)Cc1cc(C(=O)NCCc2ccccc2)no1`, -20.6%. Still for that read-out and setting: under `CCOc1ccc(C(=O)NC(=S)Nc2ccc(NC(=O)C(C)C)cc2)cc1[N+](=O)[O-]` stands -3.94%. Take `CCNC(=O)NC(=O)C(C)OC(=O)C1CCN(S(=O)(=O)c2ccccc2F)CC1` (stereo not drawn): the activity change, negative = inhibition was -13.3%.

As to `CCc1ccc(NC(=O)CC2C(=O)NCCN2C(=S)Nc2ccccc2)cc1` (stereo not drawn), the activity change, negative = inhibition is -10.9%. With `CSc1c(SCc2ccccc2)cnn(Cc2ccccc2)c1=O`, the Potency is 25.1 µM (active). Turning to `O=C(NNC(=O)c1cc2c(s1)CCCC2)c1ccccc1`, the activity change, negative = inhibition is -17.6%. Regarding `COC(=O)C/C=C/[C@@H](C)[C@H](NC(=O)OCC(Cl)(Cl)Cl)c1ccccc1`, the activity change, negative = inhibition is -2.46%. With `Cc1cc(C)cc(C(=O)N2CCN=C2SCc2ccc([N+](=O)[O-])cc2)c1`, the activity change, negative = inhibition is -11.7%. On to `CCOc1ccc(C(=O)NC(C(=O)NCc2ccccn2)C(C)C)cc1` (stereo not drawn), for which the activity change, negative = inhibition was -8.11%.

On to `Cn1c(=O)c2cn(-c3cccc4ccccc34)cc2n(C)c1=O`, for which the activity change, negative = inhibition is -20.9%. `Cc1n[nH]c(=S)n1/N=C/c1ccc(Br)o1`: the activity change, negative = inhibition was -10%. Same read-out and setting: the result for `Cn1cccc1/C=C1\SC(=S)N(NC(=O)c2ccc(Cl)cc2)C1=O` reads -8.93%; that for `O=C(Nc1ccccc1Cc1ccccc1)c1ccc2c(c1)SC1=NS(=O)(=O)CCN12`, -2.73%. For the molecule `CCCCCNC(=O)c1cccnc1SCC(=O)Nc1ccccc1OC`, the Potency is 10 µM (active). Take `CCC(CC)C(=O)Nc1cccc(C(=O)N2CCCC2)c1`: the activity change, negative = inhibition is -4.19%. As for `COc1ccc2c(c1)O[C@@H](c1ccc3c(c1)OCO3)[C@H](OC(=O)NCCc1ccc(OC)c(OC)c1)C2=O`, the activity change, negative = inhibition is -3.81%. Regarding `Cc1ccc(NC(=O)CSCC(=O)N2CCOCC2)cc1`, the activity change, negative = inhibition was 2.74%. Turning to `CN(CC(=O)NCCc1ccccc1)S(=O)(=O)c1cnc[nH]1`, the activity change, negative = inhibition was -0.3%. Consider `Cc1ccccc1N/N=C/c1ccc(N2CCOCC2)cc1`, for which the Potency was 28.2 µM (active).

Consider `COC(=O)c1sccc1NC(=O)COc1ccc(Cl)cc1`, for which the activity change, negative = inhibition was -12%. `CCc1cccc(CC)c1NC(=S)NCc1ccc2[nH]c(C)cc2c1`: the activity change, negative = inhibition was -1.27%. In the case of `Cc1cc(Cl)ccc1NC(=S)N1CCC(C(N)=O)(N2CCCCC2)CC1`, the activity change, negative = inhibition is -9.28%. As to `CN(C)c1ccc(-n2cccc2/C=N/n2cnnc2)cc1`, the activity change, negative = inhibition is -4.13%.

`COc1ccc(-c2nn(-c3ccccc3)cc2/C=N/Nc2ccccn2)cc1OC`: the activity change, negative = inhibition was -26.3%. Regarding `Cc1cccc(N2CCN(C(=O)c3ccccc3NC(=O)C3CCCCC3C(=O)O)CC2)c1` (stereo not drawn), the activity change, negative = inhibition is -8.91%.

Turning to `Cc1ccc(S(=O)(=O)N(CC(=O)N2CCc3ccccc3C2)c2cccc(Cl)c2)cc1`, the activity change, negative = inhibition was -8.94%. With `COCCNC(=O)COc1ccc(C)c(C)c1`, the Potency is 20 µM (active). For the molecule `CCN(CC)C(=O)CSc1nnc(-c2cccc(OC)c2)o1`, the activity change, negative = inhibition is -11.1%. As to `CN(C)S(=O)(=O)c1cc(NC(=O)CN2C(=O)NC3(CCCc4ccccc43)C2=O)ccc1Cl` (stereo not drawn), the activity change, negative = inhibition is -12.7%. In the case of `CCC(C)(C)c1ccc(Oc2ccc(NC(=O)COC(=O)C3=COCCO3)cc2)cc1`, the Potency is 14.1 µM (active). Take `Cc1ccc(C(=O)OCc2nc(N)nc(Nc3ccccc3C)n2)cc1`: the activity change, negative = inhibition is -0.25%.

As to `COc1cc2c(cc1OC)C(=O)NCC(C)(C)O2`, the activity change, negative = inhibition is -19.2%. In the case of `COc1cc(/C=C(/NC(=O)c2ccc(Cl)cc2Cl)C(=O)O)cc(OC)c1OC`, the activity change, negative = inhibition was -5.89%. Regarding `Cc1noc(/C=C/N(C)C)c1S(=O)(=O)N1CCCC(C(=O)NCc2ccco2)C1` (stereo not drawn), the activity change, negative = inhibition was -17.1%. As for `CCCc1cc(=O)n2[nH]c(SCc3ccccc3)nc2n1`, the activity change, negative = inhibition is -15.8%.

Regarding `Cc1ccc(C(=O)N2CCCC2)c(F)c1F`, the Potency is 10 µM (active).

Regarding `COc1cc(NS(=O)(=O)c2ccccc2)ccc1-n1nc(C)cc1C`, the activity change, negative = inhibition is -3.88%.

With `O=C(NCc1ccccn1)c1ccc2nc(-c3ccco3)c(-c3ccco3)nc2c1`, the Potency is 14.1 µM (active).

In the case of `CCOc1ccc(NC(=O)COc2ccc(C(=O)NC3CCCc4ccccc43)cc2OC)cc1` (stereo not drawn), the activity change, negative = inhibition is -12.8%.
